PubChem BioAssay (NCATS)
A number with no mark means an inactive call. Activity calls are given as the source filed them. The call rests on the fitted dose curve; in most records, active means well fitted activation curve with a large enough effect; inconclusive means small, poorly fitted or top-dose-only effect; inactive means flat fitted curve, though single readings scatter.

Test: Confirmation and Secondary Assay for Modulators of Hemoglobin Beta Chain Splicing at IVS2 654 locus (AID 910);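 further: HeLa cells stably carrying EGFP split by mutant beta-globin IVS2-654 intron; % of control where 0% means no effect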
Conditions: HeLa EGFP-654 splicing reporter, GFP fluorescence, 48 h; series mostly up to 38.3 µM; activation (splicing correction): at the top concentration
Excerpt: NIH Chemical Genomics Center [NCGC] NIH Molecular Libraries Screening Centers Network [MLSCN] MLSCN Grant: 1 X01 MH080684-01 PI Name: Dr. Ryszard Kole NCGC Assay Overview: Modulation of Alternative Splicing as Therapy Abnormal splicing is associated with a number of diseases, including cancer and genetic diseases such as cystic fibrosis, muscular dystrophy and beta-thalassemia. Alteration of disease associated splicing patterns provides a promising target for treatment. […] Mutations in the second intron of the b-globin gene at positions 654 or 705 are clinically relevant and cause mis-splicing which results in an out of frame gene product. […] EGFP-654 HeLa Cells as screen system. HeLa cell lines were stably transfected with a construct in which the EGFP (enhanced green fluorescent protein) cDNA was interrupted by the second intron of the beta-globin gene (IVS2-654). The ISV2 intron contains mutations which cause mis-splicing of EGFP and premature termination of EGFP which results in a nonfluorescent protein product. […] Expression of the transgene was driven by the CMV promoter. We concluded that a low molecular weight compound, which restored correct splicing of intron 2 would also generate functional EGFP protein, resulting in a fluorescent signal. Thus, the HeLa cells that express the EGFP-654 construct can be used for high throughput screening of a chemical library.
NCGC Assay Protocol Summary: Confirmatory Screening. Freshly thawed HeLa EGFP-654 cells were seeded in 5 ul of optimem media (Invitrogen) containing 2 % fetal calf serum (Hyclone) and 1x penicillin/streptomycin (Invitrogen) at a concentration of 500 cells per well in 1536-well plates. Cells were incubated overnight at 37C in 5% CO2. The next day, cells were treated with DMSO, 500 nM antisense ISV2 654 PNA control oligo, or library compound and allowed to grow at 37C in 5% CO2 for 2 days. The PNA oligo blocked the mutation site in the intron and allowed proper (wild type) splicing to occur, resulting in full length EGFP expression and also allowed for optimization of the assay parameters. Plates were read in the Acumen Explorer (TTP Labtech) using 488 nm laser excitation and 500-520 nm emission PMT filter in a 1 x 8 uM capture mode. Fluorescnet objects ranging in size from 5 to 250 uM were measured and the total peak GFP intensity for each well was used for data analysis. Keywords: Thalassemia, beta-thalassemia, beta-globin, EGFP, ISV2 654, ISV2 705, SSO, PNA, antisense, splicing, MLSMR, MLSCN, NIH Roadmap, qHTS, NCGC
With `Nc1ncnc2c1ncn2C1OC(CO)C(O)C1O` (stereo not given) the Potency was “inactive”.
For `Cc1occc(=O)c1O`, the “activation (splicing correction)” value was 2.43%.
With `NC(Cc1c[nH]c2ccccc12)C(=O)O` (stereo not given) the “activation (splicing correction)” value was 1.07% [at 46.1 µM].
For `CN(C)Cc1ccccc1-c1cncnc1NCc1cccs1`, the “activation (splicing correction)” value was 1.02%.
With `C=CC(C1=CC(=O)C(OC)=CC1=O)c1ccccc1` (stereo not given) the “activation (splicing correction)” value was 14.8% [at 46.1 µM].
With `O=c1c(O)c(-c2ccc(O)c(O)c2)oc2c(OC3OC(CO)C(O)C(O)C3O)c(O)cc(O)c12` (stereo not given) the “activation (splicing correction)” value was 6.13% [at 46.1 µM].
For `O=C(O)c1cc(=O)c2cccc(O)c2[nH]1`, the “activation (splicing correction)” value was 7.55% [at 46.1 µM].
With `N#Cc1cccc(-c2nc(Nc3ccccc3)c3ccccc3n2)c1` the “activation (splicing correction)” value was 1%.
With `Cc1ccccc1-c1nc(-n2ccnc2)c2ccccc2n1` the “activation (splicing correction)” value was 1.29%.
In the case of `COc1ccccc1CNc1ncncc1-c1ccccc1CN(C)C`, the “activation (splicing correction)” value is reported as 1.22%.
With `COc1ccccc1CNc1ncnc2ccc(-c3ccc(N(C)C)cc3)cc12` the “activation (splicing correction)” value was -0.662%.
For `COc1cccc(-c2nccc(NC3CCNCC3)n2)c1`, the “activation (splicing correction)” value was 1.3%.
With `COc1ccccc1CNc1ncncc1-c1ccccc1C` the “activation (splicing correction)” value was 1.04%.
In the case of `CCCCCC/C=C\CCCCCCCc1cccc(O)c1C(=O)O`, the “activation (splicing correction)” value is reported as 1.74% [at 46.1 µM].
In the case of `Cc1ccccc1-c1cncnc1NC1CCNCC1`, the “activation (splicing correction)” value is reported as -0.247%.
With `Cc1cnc(CNc2cc(-c3ccoc3)ncn2)cn1` the “activation (splicing correction)” value was 0.034%.
In the case of `Oc1ccc2c(c1)OCC1(O)Cc3cc(O)c(O)cc3C21` (stereo not given), the “activation (splicing correction)” value is reported as 4.87% [at 46.1 µM].
For `COc1ccccc1CNc1nc(-c2ccc(N(C)C)cc2)nc2ccccc12`, the “activation (splicing correction)” value was -1.15%.
For `CN(C)Cc1ccccc1-c1ccc2ncnc(NCc3ccccc3)c2c1`, the “activation (splicing correction)” value was 2.06%.
In the case of `C#C[C@]1(O)CCC2C3CCC4=C(CCC(=O)C4)C3CC[C@@]21C` (stereo not given in full), the “activation (splicing correction)” value is reported as -3.73% [at 46.1 µM].
For `CS(=O)(=O)Nc1cccc(-c2nccc(-n3ccnc3)n2)c1`, the “activation (splicing correction)” value was 0.826%.
For `COc1ccccc1-c1nccc(NCc2cccc(C)c2)n1`, the “activation (splicing correction)” value was 0.701%.
In the case of `COC(=O)c1c(OC)cc2c(c1C)Oc1c(Cl)c(O)c(Cl)c(C)c1C(=O)O2`, the “activation (splicing correction)” value is reported as -7.81% [at 46.1 µM].
In the case of `O=C(Cc1cccs1)NC1C(=O)N2C(C(=O)[O-])=C(C[n+]3ccccc3)CSC12` (stereo not given), the “activation (splicing correction)” value is reported as 11.1% [at 46.1 µM].
In the case of `COc1ccc2c(c1)OCC(Cc1ccc(OC)c(OC(C)=O)c1)C2=O` (stereo not given), the “activation (splicing correction)” value is reported as -7.43% [at 46.1 µM].
In the case of `Cc1ccccc1-c1nccc(-n2ccnc2)n1`, the “activation (splicing correction)” value is reported as 4.18%.
In the case of `COCCNc1nc(-c2cccc(OC)c2)nc2ccccc12`, the “activation (splicing correction)” value is reported as 4.08%.
With `FC(F)(F)c1ccccc1-c1cncnc1NCCc1cnc[nH]1` the “activation (splicing correction)” value was -1.84%.
In the case of `CN(C)Cc1ccccc1-c1cncnc1Nc1ccc(F)cc1`, the “activation (splicing correction)” value is reported as -0.267%.
For `Cc1cnc(CNc2ccnc(-c3ccc(N(C)C)cc3)n2)cn1`, the “activation (splicing correction)” value was 1.86%.
In the case of `Cc1cccc(CNc2nc(-c3cccc(NS(C)(=O)=O)c3)nc3ccccc23)c1`, the “activation (splicing correction)” value is reported as -1.23%.
In the case of `CN(C)CCOC(c1ccccc1)c1ccccc1` (tested in a mixture with another compound), the “activation (splicing correction)” value is reported as 2.12% [at 46.1 µM].
With `c1ccc(Nc2ncnc3ccc(-c4ccc5c(c4)OCO5)cc23)cc1` the “activation (splicing correction)” value was 1.38%.
For `O=C1C=C(O)c2ccccc2C1=O`, the “activation (splicing correction)” value was 0.342%.
With `O=c1cc(-c2ccc(O)cc2)oc2cc(O[C@H]3OC(CO)C(O)C(O)C3O)cc(O)c12` (stereo not given in full) the “activation (splicing correction)” value was 5.58% [at 46.1 µM].
With `Nc1c2ccccc2nc2ccccc12` (tested in a mixture with another compound) the “activation (splicing correction)” value was 16.2% [at 46.1 µM].
For `CN(C)c1ccc(-c2nc(NCc3cccnc3)c3ccccc3n2)cc1`, the “activation (splicing correction)” value was 1.86%.
In the case of `NC(Cc1ccc(O)c(O)c1)C(=O)O` (stereo not given), the “activation (splicing correction)” value is reported as 1.85% [at 46.1 µM].
In the case of `Cc1ccccc1-c1nc(NCc2cccnc2)c2ccccc2n1`, the “activation (splicing correction)” value is reported as 2.7%.
For `O=C1CC[C@@]23/C=C/C(=O)NCCCCNCCCNC(=O)/C=C/c4ccc(c2c4)OC3C1` (stereo not given in full), the “activation (splicing correction)” value was 4.24% [at 46.1 µM].
